From PubChem BioAssay AID596 (National Center for Advancing Translational Sciences (NCATS), 2007)
About 1,400 (2%) of roughly 71,000 compounds were called active. Roughly 3% stayed inconclusive and do not appear here. Calls follow the shape of the dose curve; as a rule, active = well fitted curve in the direction sought with a large enough effect; inconclusive = small, poorly fitted or top-dose-only effect; inactive = no such curve, though single readings can be large or run the other way. Only a selection was taken, and actives are over-represented in it overall.

Target: Microtubule-associated protein tau (Homo sapiens) (UniProt P10636)
Sequence (P10636 whole entry, looked up): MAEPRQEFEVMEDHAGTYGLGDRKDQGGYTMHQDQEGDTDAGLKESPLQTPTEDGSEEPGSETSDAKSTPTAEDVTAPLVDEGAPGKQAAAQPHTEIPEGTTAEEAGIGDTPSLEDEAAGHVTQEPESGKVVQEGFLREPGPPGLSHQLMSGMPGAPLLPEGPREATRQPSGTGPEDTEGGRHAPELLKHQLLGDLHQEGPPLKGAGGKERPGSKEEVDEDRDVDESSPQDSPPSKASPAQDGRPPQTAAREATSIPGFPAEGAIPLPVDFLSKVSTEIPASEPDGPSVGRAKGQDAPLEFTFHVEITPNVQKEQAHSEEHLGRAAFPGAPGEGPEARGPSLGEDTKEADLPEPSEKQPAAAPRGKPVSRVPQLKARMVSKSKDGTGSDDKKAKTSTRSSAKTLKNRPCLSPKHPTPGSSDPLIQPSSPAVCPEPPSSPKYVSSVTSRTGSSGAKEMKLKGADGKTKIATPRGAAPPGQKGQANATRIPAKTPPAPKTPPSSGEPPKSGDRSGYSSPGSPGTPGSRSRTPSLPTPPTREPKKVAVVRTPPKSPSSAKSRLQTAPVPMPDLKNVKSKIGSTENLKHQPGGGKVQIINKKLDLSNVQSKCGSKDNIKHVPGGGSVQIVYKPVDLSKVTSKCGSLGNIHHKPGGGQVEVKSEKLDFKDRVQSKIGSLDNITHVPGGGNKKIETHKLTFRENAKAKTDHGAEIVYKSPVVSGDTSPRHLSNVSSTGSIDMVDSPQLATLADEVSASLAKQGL
Experiment: qHTS Assay for Tau Filament Binding;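 also: actives lower thioflavin S fluorescence by blocking filaments or displacing dye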
Conditions: recombinant tau filaments, thioflavin S fluorescence, 15 h, filaments grown with octadecylsulfate alongside compound; series mostly up to 57.1 µM
Excerpt: NIH Molecular Libraries Screening Centers Network [MLSCN]
NIH Chemical Genomics Center [NCGC]
Assay Provider: Jeffrey A. Kuret, Ohio State University
Tau monomers form filaments in vitro in the presence of anionic detergents or fatty acids. The dye Thioflavine S (ThS) binds to tau filaments and upon binding, increases in fluorescence several fold. Small molecules that displace ThS binding or prevent filament binding are identified by a reduction in ThS fluorescence. This assay used histidine-tagged, recombinant human tau protein containing the products of exons 2, 3, and 10 that was provided by Jeff Kuret, Ohio State University. To form filaments, 1 uM tau was incubated with 30 uM sodium octadecylsulfate (ODS) in reagent buffer (10 uM thioflavine S, 5 mM 1,4-dithioerythreitol (DTT), 100 mM sodium chloride, 10 mM HEPES pH 7.4) for 15 hrs at 37 C.
NCGC Assay Protocol Summary:
Assay Steps. Two uL/well of 2 uM tau in reagent buffer (10 uM thioflavine S, 5 mM DTT, 100 mM sodium chloride, 10 mM HEPES pH 7.4) was dispensed into solid black 1536-well plates. Twenty-three nL compound was transferred to the assay plate after which 2 uL/well of 60 uM ODS in reagent buffer was dispensed for a final assay volume of 4 uL /well. Following 15 hours of incubation at 37 C, fluorescence was detected by an Envision (Perkin Elmer) using 450/8 nm excitation and 510/23 nm emission.
Keywords: NIH Roadmap, MLSCN, MLI, MLSMR, qHTS, NCGC, Alzheimer's disease, Neurofibrillary lesions, tau, tubulin assembly, microtubule stability, cytoskeletal integrity, fibrillization, thioflavin dyes, Amyloidgenic
% is scaled to controls: 0 for no effect and ±100 for the full control effect; potency is read from the fitted curve at half-maximal effect.

Potency, inactive:
CC(=O)OCC(COC(C)=O)OC(C)=O
Cc1cccn2c(=O)c3cc(C(=O)NCc4ccccn4)n(C)c3nc12
Oc1ccc(-c2csc(Nc3cccnc3)n2)cc1
Cc1cccc(C(=O)O)c1[N+](=O)[O-]
CCC1(C)Cc2c(sc3nc4n(c(=O)c23)CCCS4)CO1 (configuration not stated)
NC[C@@H]1O[C@H](O[C@@H]2[C@H](O[C@@H]3O[C@H](CO)[C@@H](COC[C@H]4O[C@@H](CN)[C@@H](O)[C@@H](O)[C@@H]4N)[C@@H]3O)[C@@H](O)[C@@H](N)C[C@H]2N)[C@@H](N)[C@H](O)[C@@H]1O
O=c1c2ccccc2oc2nc(C3CCCCC3)n(Cc3ccco3)c(=O)c12
CCNC(=S)NCC
C[C@]1(C(=O)NCCc2c[nH]c3ccccc23)C=C[C@@H](Cc2ccccc2)N1C(=O)c1ccccc1
O=C(C(Cc1ccccc1)n1cccc1)N1CCN(C2CCCCC2)CC1 (configuration not stated)
O=C1c2ccccc2C(O)N1Cc1ccccc1 (configuration not stated)
O=C(c1ccc2c(c1)N(Cc1ccc(F)cc1)C(=O)CS2)N1CCOCC1
O=NO
CCCC(=O)Nc1ccc2c(c1)nc1n2CCSC1
Cc1ccc2nc(-c3ccccc3)cc(C(=O)O)c2c1
CCCCN(C)C(=O)c1ccc2c(c1)N(CC)C(=O)c1ccccc1S2(=O)=O
O=c1c(-c2cccs2)nc2cnc(Oc3ccccc3)nc2n1-c1ccccc1
COc1ccccc1NC(=O)C1=C(C)NC2=C(C(=O)CCC2)C1c1ccc(C)o1 (configuration not stated)
O=C(CSc1nnc(-c2ccco2)o1)NCC(=O)c1ccccc1
CCCC[C@H]1C(=O)N(c2ccccc2)N(c2ccc(O)cc2)C1=O
COC(=O)[C@@]1(Cc2ccc(F)cc2)[C@@H]2[C@@H](CC(=O)[C@H]2CC(=O)C(=O)N2CCCC2)CN1C(=O)c1ccccc1
COC(=O)C1(C)C=CC2(CCCCC2)N1C(C)=O (configuration not stated)
COc1ccc(NC(=O)c2ccc(OC)cc2)cc1
CCC(C)(C)n1nnnc1C(c1ccccc1OC)N1CCSCC1 (configuration not stated)
COC(=O)C1(Cc2ccccc2)C=C2C(=C(C)C(=O)C2C)CN1 (configuration not stated)
O=C(CN1CCN(c2ccc(F)cc2)CC1)Nc1cccc(C(F)(F)F)c1
Cc1cc(C)cc(N)c1
Cc1cc(=O)oc(C)c1C(=O)Nc1cnc2ccccc2c1
Cc1cc(C)c2c(n1)nn1c(N3CCOCC3)cc(C)nc21
COC(=O)CCNc1ccc2c(c1)OCCO2
Cn1c(=O)c(CCc2ccccc2)nc2cnc(Nc3ccccc3)nc21
COc1ccc(-c2n[nH]c(C)c2-c2ccc(OC)c(OC)c2)c(O)c1
COC(=O)[C@@]1(C)C=C[C@@H](Cc2ccccc2)N1C(C)=O
COC(=O)c1ccc(C(NC(=O)OCc2ccccc2)/C(C)=C/[C@@H](C)C(=O)NCc2cc(C)on2)cc1 (some centres not stated)
COC(=O)N1CCC2(CCCN(c3ccncc3)C2)CC1
Nc1cc(=O)nc(SCc2ccccc2)n1Cc1ccco1
Cc1ccc(/C(=C/CN2CCCC2)c2ccccn2)cc1
CCCCCCN(C(=O)CCCCCN1C(=O)NC(c2ccc(C(F)(F)F)cc2)C(C(=O)OCc2ccccc2)=C1C)C(C(=O)NCCCC)c1ccc(OCC(=O)OC)c(C(=O)OC)c1 (configuration not stated)
O=c1nc(N2CCOCC2)nc2n1CCO2
O=C(O)c1nccnc1C(=O)Nc1ccc(Br)cn1
COCCNc1ncnc2ccc(-c3ccccc3CN(C)C)cc12
Cn1cccc1C(=O)N1CCC2(CC1)CN(c1cccc(-c3ccccc3)c1)C2
Cc1ccccc1NC(=O)c1ccccc1
COCCNc1cc(-c2c(C)noc2C)ncn1
COc1ccccc1CNc1nc(-c2c(C)noc2C)nc2ccccc12
COCCCn1c2nc3ccccc3nc2c2c(=O)n(Cc3ccc(Cl)cc3)c(C)nc21
Cc1nn2c3ccccc3nc2n(C)c1=O
CCn1c(=N)c(C(=O)NCCCOC)cc2c(=O)n3cccc(C)c3nc21
CCc1ccc(N(CC)c2ncnc3nc[nH]c23)cc1
CC1=Nn2c(nnc2-c2ccccc2)SC1
CCSc1ncnc2c(C#N)c3n(c12)CCCCC3
O=c1c(CCc2ccccc2)nc2cnc(N3CCNCC3)nc2n1Cc1cccs1
COc1ccccc1-c1nc(NCCNC(C)=O)c2ccccc2n1
O=C(O)/C(=C/c1c(C(=O)O)[nH]c2cc(Cl)cc(Cl)c12)c1ccccc1
COc1cccc(Cn2c(=O)c(C)nc3cnc(Oc4ccccc4)nc32)c1
CN1CCN(c2ccc(NC(=O)COc3ccc(Cl)cc3Cl)cc2)CC1
CCC[C@@H]1C[C@@]1(CCC)C(NS(=O)(=O)c1cccc2cccnc12)c1ccc(Cl)cc1 (some centres not stated)
C[C@@H]1O[C@@H](O[C@@H]2[C@@H](O)[C@H](OCCc3ccc(O)c(O)c3)O[C@H](CO[C@@H]3O[C@H](CO)[C@@H](O)[C@H](O)[C@H]3O)[C@H]2OC(=O)/C=C/c2ccc(O)c(O)c2)[C@H](O)[C@H](O)[C@H]1O
COc1ccc(N2C(=O)c3cccc4cccc(c34)C2=O)nn1
CC(=O)N1CCC2(CC1)CCN(c1ccncc1)CC2
COC(=O)[C@H]1C[C@@H]1[C@H](NC(=O)Oc1ccc(F)cc1)c1ccccc1
C=C(C)C1CC=C(C)C(O)C1 (configuration not stated)
CC(c1ccccc1)n1c(NCCCn2ccnc2)nc2c1c(=O)[nH]c(=O)n2C (configuration not stated)
CCc1c(C)nc(N)n2c(SCC(=O)N3CCN(c4ccccc4)CC3)nnc12
CC(C)OCCCNc1nc2c(c(=O)n(Cc3ccccc3F)c(=O)n2C)n1C
Cc1ccccc1C(=O)O
CC(Sc1nc2ccccc2c(=O)n1Cc1ccco1)C(=O)c1ccccc1 (configuration not stated)
O=c1c(CCc2ccccc2)nc2cncnc2n1C1CC1
O=C(Cn1cnc2c(nnn2Cc2ccc(F)cc2)c1=O)NCc1ccc2c(c1)OCO2
CCOc1ccccc1C(=O)NCc1ccco1
CC(C)C[C@@H](CC(=O)N[C@@H](CCC(=O)O)CC(=O)O)NC(=O)[C@@H]1CCCC[C@H]1NC(=O)C[C@@H](NC(=O)C[C@H](CO)NC(=O)[C@@H]1CCCC[C@H]1N)C(C)C
COC(=O)C1=C(C)NC(=O)NC1/C=C/c1ccccc1 (configuration not stated)
COc1ccccc1-c1cc(NCc2cccs2)ncn1
CCOc1ccccc1N=C1NC(=O)CS1
C1CCC2OC2C1 (configuration not stated)

Potency, active:
CCOc1ccc(NCCC(=O)c2ccc3c(c2)OCO3)cc1 25.1 µM
Oc1ccc(O)c2c(O)cccc12 5.01 µM
Cc1nn2c3cc(N4CCOCC4)ccc3nc2c2ccccc12 12.6 µM
c1ccc2c(Nc3ccncc3)nc(-c3ccoc3)nc2c1 7.94 µM
N#Cc1nc(N)nc(N(c2ccccc2)c2ccccc2)n1 7.94 µM
N#Cc1c(N)sc2c1CCN(C(=O)OCc1ccccc1)C2 15.8 µM
CCN1C(=O)c2cccc3c(N)ccc1c23 25.1 µM
c1ccc(-c2cc(-c3nnc4sc(-c5ccccn5)nn34)[nH]n2)cc1 1 µM
CCN(CC)CCN1C(=O)C(=O)/C(=C(/O)c2ccc(OC)c(OC)c2)C1c1ccccn1 (configuration not stated) 20 µM
C[N+](C)(C)CCCCCNCC12CC3CC(CC(C3)C1)C2 31.6 µM
CNc1nc(-c2ccccc2OC)nc2ccccc12 12.6 µM
Cc1nc2c(c(=O)n1Cc1ccco1)c1nc3ccccc3nc1n2Cc1ccccc1 15.8 µM
CCSC1=C(C#N)C(=O)n2c1cc1c2CCCC1 25.1 µM
CCCS(=O)(=O)Nc1c(C(=O)O)[nH]c2ccccc12 25.1 µM
COc1ccc(CNC(=O)c2cc3c(=O)n4ccccc4nc3n(CC3CCCO3)c2=N)cc1 (configuration not stated) 2.51 µM
COc1cccc(Nc2ncc3ncc(=O)n(C4CC4)c3n2)c1 12.6 µM
COC(=O)c1cnn2c(C(F)(F)F)cc(-c3ccco3)nc12 15.8 µM
Cc1ccc(NC(=O)c2cc(-c3ccc(C)o3)nc3ccccc23)nc1 10 µM
N/C(=N\c1nc2ccccc2o1)NC(=O)C(Cc1ccccc1)N1C(=O)c2ccccc2C1=O (configuration not stated) 12.6 µM
O=[n+]1c2c(n([O-])c3cc(Br)ccc31)CCC2 25.1 µM
CN(C(=O)COc1nnc(-c2cccs2)c(-c2cccs2)n1)c1ccccc1 25.1 µM
C/C(=C\c1ccco1)C1Nc2cccc3cccc(c23)N1 15.8 µM

Activity change, negative = inhibition, inactive:
CC(C)CSC[C@@H]1O[C@H](n2cnc3c(N)nccc32)[C@H](O)[C@@H]1O -0.6% [at 11.4 µM]
NC1(C(=O)OCc2ccccc2)CCCC1 6.1% [at 11.4 µM]
O=C1c2ccccc2C(=O)N1CCCSc1ccccc1 -2.3% [at 11.4 µM]
C[C@H](CCC(=O)O)[C@H]1CC[C@@H]2[C@H]3CC[C@H]4C[C@H](O)CC[C@@]4(C)[C@@H]3CC[C@@]21C 11.3% [at 11.4 µM]
O=C(O)[C@H](CCc1ccccn1)c1ccccc1 -5.3% [at 11.4 µM]
